Shiga toxin inh – blocks Shiga toxin action in Vero cells | Vero cells, Shiga toxin protein synthesis inhibition reporter | inhibition, % at 38.7 µM | 9.2% of 290,000 active; in the data active = inhibition mostly above about 28%, no sharp cut-off; inactive = mostly below about 43%; also: 0% is about no effect
LmPK inhibitor – LmPK (Leishmania mexicana) enzyme inhibition; Potency, µM (highest dose often 57.5 µM), for the others: at the top dose activity change, negative = inhibition, usual class: inhibitors; Q27686; purified LmPK, Kinase-Glo ATP luminescence, 1 h; 0.37% of 290,000 active; also: potency is read from the fitted curve at half-maximal effect; % is scaled to controls: 0 for no effect and ±100 for the full control effect
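Screened at intermediate enzyme activity to detect both inhibitors and activators: LmPK at 0.1 nM, with a 0.5 nM enzyme column as activation reference. PEP 0.5 mM, ADP 0.1 mM; ATP detected by luminescence after 1 h.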
TbPYK inhibitor – blocks Trypanosoma brucei pyruvate kinase; Potency, µM (highest dose often 76.8 µM), for inactives: at the top dose activity, negative = inhibition, actives largely listed as inhibitors; TbPYK enzyme, Kinase-Glo Plus ATP luminescence, 45 min; 0.12% of 410,000 active; AID 624173; also: potency is read from the fitted curve at half-maximal effect; % is scaled to controls: 0 for no effect and ±100 for the full control effect; nearly all actives have a fitted effect of over 50% in size
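Activity of T. brucei pyruvate kinase was followed by Kinase-Glo Plus luminescence after the enzyme reacted 45 min at room temperature with 130 uM ADP (final) and substrate. Test compounds were added before ADP at multiple concentrations.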
Cycloheximide cs – counter-screen hit for Shiga toxin inhibitors, cycloheximide. AID 2314. max response, %. 12% of 300,000 active. cell reporter, cycloheximide protein synthesis inhibition counterscreen; in the data active = max response mostly above about 13%, no sharp cut-off; inactive = mostly below about 14%; also: read at 38.3 µM for the half of the compounds with a filed dose; 0% is about no effect
Giardia FBPA inh – inhibitors of Giardia lamblia fructose-1,6-bisphosphate aldolase. A8B2U2. purified Giardia FBPA. Potency, µM (top dose mostly 59.6 µM), for the others: at the highest dose activity, negative = inhibition, most hits filed as inhibitors. 0.71% of 290,000 active; also: potency is read from the fitted curve at half-maximal effect; % is scaled to controls: 0 for no effect and ±100 for the full control effect; nearly all actives have a fitted effect of over 55% in size
Target sequence (A8B2U2 whole entry, looked up): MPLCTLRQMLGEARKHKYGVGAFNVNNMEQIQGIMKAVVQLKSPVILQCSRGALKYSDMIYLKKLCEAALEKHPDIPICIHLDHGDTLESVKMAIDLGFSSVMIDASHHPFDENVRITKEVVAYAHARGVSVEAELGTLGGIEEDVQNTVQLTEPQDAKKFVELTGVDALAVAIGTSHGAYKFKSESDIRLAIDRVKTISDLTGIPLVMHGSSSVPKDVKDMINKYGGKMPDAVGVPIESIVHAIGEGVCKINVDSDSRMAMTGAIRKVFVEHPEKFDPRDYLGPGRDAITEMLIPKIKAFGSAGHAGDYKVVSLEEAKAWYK
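40 nM FBPA preincubated 10 min at RT with compound (up to 57.5 uM final), then substrate plus GAPDH/TPI/NAD/arsenate coupling and diaphorase/resazurin added. Fluorescence read after 20 min at RT, 525/598 nm.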
RE007 growth inh – less growth of the S. pombe RE007 Vpr strain | S. pombe RE007 Vpr strain, BacTiter-Glo ATP luminescence, 24 h | Potency, µM (series often up to 92.2 µM), without a hit: top-dose activity change, negative = less growth, hits mostly inhibitors | 0.21% of 360,000 active | AID 651644; active = well fitted falling curve with a large enough effect; inconclusive = small, poorly fitted or top-dose-only effect; inactive = no such curve, though single readings can be large or run the other way; also: potency is read from the fitted curve at half-maximal effect; % is scaled to controls: 0 for no effect and ±100 for the full control effect; nearly all actives have a fitted effect of over 50% in size
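Fission yeast strain RE007, carrying one chromosomally integrated HIV-1 vpr copy, was seeded at OD 0.01 in PMG+AL medium with 23 nL pinned compound. After 24 h at 30 °C and 99% humidity, viability was read by BacTiter-Glo luminescence.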
Starred values were filed as active, the others as inactive; ? = inconclusive; . = no result shown; + = active, no number; [ ] = another dose, or the depositor's remark. The sample as a whole holds a higher share of hits than the screen did. Unless noted, calls follow the shape of the dose curve; as a rule, active = well fitted curve in the direction sought with a large enough effect; inconclusive = small, poorly fitted or top-dose-only effect, or another doubt; inactive = no such curve, though single readings can be large; an effect the other way counts as inactive or inconclusive.

SMILES	Shiga toxin inh	LmPK inhibitor	TbPYK inhibitor	Cycloheximide cs	Giardia FBPA inh	RE007 growth inh
COc1ccc(S(=O)(=O)N2CCCCCC2)cc1NC(=O)c1ccccc1	2	-7%	-13%	2	.	-25%
Cc1[nH]n(C(N)=S)c(=O)c1N=Nc1cccc(C(F)(F)F)c1	32*	3%	0%	17	24%	3%
COc1ccc(S(=O)(=O)c2c(O)c3ccc(C(=O)NCc4ccccc4)cc3[nH]c2=O)cc1	.	.	3%	.	.	.
Cc1ccc(Nc2nc(N)c([N+](=O)[O-])c(NCCO)n2)cc1C	62	-3%	3%	27*	-7%	13%
COc1ccc(NC(=O)c2ccc(-c3ccccc3Cl)o2)cc1	34	-2%	-6%	43*	-10%	-7%
NC(=O)CN1C(=O)C2(SCC(=O)N2c2cccc(F)c2)c2ccccc21 (configuration not stated)	.	.	2%	.	.	.
Cc1cc(C)n(C(=O)c2cc3sccc3[nH]2)n1	64*	-4%	6%	30*	1%	-10%
CCN=c1scc(C)n1/N=C/c1ccc(O)c(O)c1O	49	-7%	?	25*	?	-27%
Cc1ccc(OCc2ccc(C(=O)N3CCCC3)o2)cc1C	76*	2%	-4%	34*	-18%	-4%
O=C(Nc1ccc(Cl)cc1)Nc1nnc(SCc2ccccc2)s1	23	2%	-1%	6	3%	-9%
COc1ccc(-c2noc(-c3nnn(-c4cc(C)ccc4C)c3N)n2)cc1	.	.	4%	.	.	.
CCCN(C(=O)c1cc2ccc3cccnc3c2[nH]1)c1ccc(F)cc1	.	.	-6%	.	.	.
CC1CCCN(C(=O)c2cc3c(=O)n4ccccc4nc3s2)C1 (configuration not stated)	78*	1%	1%	34*	12%	3%
O=C(NC1CCCCC1)c1ccc(OC2CCN(Cc3ccccn3)CC2)cc1	-14	-8%	-1%	-2	.	-6%
Cc1ccc2[nH]c(-c3ccccc3)cc(=O)c2c1	49	-7%	-6%	30*	1%	-15%
OC[C@H]1NC[C@H](O)[C@@H](O)[C@H]1O	.	.	.	.	6%	.
COc1cccc(NS(=O)(=O)NC(=O)c2c[nH]c3ccccc23)c1	53	-4%	1%	45*	.	-5%
CCOc1ccccc1NC(=O)CN1C(=O)COc2ccc(S(=O)(=O)NC3CCCC3)cc21	.	.	-4%	.	.	.
CCc1ncc(C(=O)c2ccc(OC)cc2)n1C	9	-3%	0%	14*	1%	1%
COCC(=O)Nc1nc2ccccc2s1	50*	-9%	-1%	29*	9%	1%
CN(Cc1ccccc1)C(=O)c1ccc([N+](=O)[O-])o1	42*	3%	5%	19*	-4%	-15%
Cc1ccc(-n2c(C)cc(C(=O)COC(=O)c3ccc[nH]c3=O)c2C)cc1	58*	-1%	-8%	40*	-1%	.
CN(c1cccc(NC(=O)CCSc2ccccc2)c1)S(C)(=O)=O	35*	1%	-6%	38*	-2%	17%
CCOC(=O)c1cc(Cl)c2c(ccc3ccccc32)n1	.	.	-12%	.	.	2%
Cc1ccc(C)c(NC(=O)CSc2cn(CC(=O)N3CCCC3)c3ccccc23)c1	.	.	-9%	.	.	.
SMILES	Shiga toxin inh	LmPK inhibitor	TbPYK inhibitor	Cycloheximide cs	Giardia FBPA inh	RE007 growth inh
CCCC(C)c1nnc(NC(=O)C2CCCO2)s1 (configuration not stated)	35*	0%	-10%	40*	1%	-10%
Cc1ccc(NC(=O)c2cc(C)no2)cc1	80*	0%	4%	59*	3%	0%
COc1ccccc1OCC(=O)NCCSCc1ccccc1Cl	-44	1%	-19%	13	4%	-11%
Cc1cccc(C)c1NC(=O)c1csc2c1CCCC2	.	.	-9%	.	.	.
O=C1NC(=O)C(=Cc2cccc(OCCOc3ccccc3)c2)C(=O)N1	65*	1%	?	44*	-6%	-14%
CC(=NC1CC1)C1=C(O)c2ccccc2C1=O	55*	-9%	0%	50*	-7%	-10%
CCN(CC)CCC(c1ccc(N(C)C)cc1)c1c(OC)cc(OC)c2c(C)cc(=O)oc12 (configuration not stated)	-12	.	.	-5	-9%	.
O=C(Nc1nnc(-c2ccccc2Cl)o1)c1ccco1	11	-13%	-4%	9	?	-3%
CCCCc1cc(=O)oc2cc(OCC(=O)Nc3ccccn3)ccc12	98*	-18%	-2%	40*	.	4%
C=CCN1C=C(C(C)=O)C(=O)CC1	.	.	-3%	.	.	0%
O=c1cccccc1NCc1ccccc1	6	-8%	.	26*	8.9µM*	-15%[3.69 µM]
FC(F)(F)c1nc2cc3nc4ccccc4[nH]c3cc2n1	69*	?	-19%	39*	?	-10%
O=C(CSCCO)Nc1ccccc1	-14	1%	4%	1	29%	1%
COc1ccccc1-c1nccc(NCc2ccccc2)n1	.	.	.	.	5%	.
CC(=O)c1ccc(OCc2cc(C(=O)N3CCOCC3)no2)cc1	79*	3%	2%	43*	-1%	-1%
CCC1CCCCN1C(=O)CCS(=O)(=O)c1ccccc1 (configuration not stated)	76*	-4%	2%	34*	.	-13%
CCc1ccc(NC(=O)c2cc(-c3ccc(F)cc3)on2)cc1	31	8%	1%	3	0%	-4%
COc1ccc(Nc2nc(-c3sc(C)nc3C)cs2)cc1	14	5%	-1%	13*	-2%	0%
Nc1ccc(Cl)cc1C(=O)c1ccccc1	-5	9%	-1%	8	-11%	16%
CC(C)c1ccc(/C=N/NC(=O)c2ccccc2Cl)cc1	107*	1%	4%	46*	-15%	17%
O=C(NCc1ccccc1)c1ccc2c(c1)OCCO2	26	-3%	7%	23*	2%	41%
COCC(=O)N1CCC(Oc2ccc(C(=O)NCCc3ncccc3C)cc2)CC1	18	4%	4%	3	-4%	1%
CCCCNC(=O)CSc1nc2ccc(N3CCOCC3)cc2c(=O)n1Cc1ccc(OC)cc1	-13	12%	-15%	7	?	12%
CC1CN=C(Nc2ccc(F)cc2)S1 (configuration not stated)	-1	1%	-7%	-1	9%	-1%
COc1ccc(/C=C/C(=O)Nc2nc(-c3cccs3)ns2)cc1OC	.	.	5%	.	.	.

High-throughput results: PubChem, National Center for Advancing Translational Sciences (NCATS)
